SMILES strings stand for the structures. “And” between values parts separate entries of the source, which are not always exact repeats. Equal entries are not always repeated. Records with an inconclusive call do not appear. Where a call stands in place of a potency, no number is given. The source made the active and inactive calls. The call rests on the fitted dose curve; in most records, active means well fitted cell-killing curve with a large enough effect in the repeat runs; inconclusive means weak or mixed curves, or effect the other way; inactive means flat fitted curve, though single readings scatter.
Potency means the concentration at half of the fitted maximal effect.

This experiment is described as follows: qHTS assay to identify small molecule antagonists of the estrogen receptor alpha (ER-alpha) signaling pathway using the BG1 cell line in the presence of 0.1 nM 17-beta-estradiol - cell viability counter screen (AID 1259241). Further: nearly all actives have a fitted effect of over 40% in size. The settings on record: VM7Luc4E2 (BG1) viability, CellTiter-Fluor protease, 22 h, 0.1 nM estradiol agonist added; series mostly up to 92.4 µM; activity change, negative = cytotoxicity: at the top concentration. An excerpt:
National Center for Advancing Translational Sciences [NCATS]
NIH Chemical Genomics Center [NCGC]
U.S. Environmental Protection Agency [EPA]
National Institutes of Environmental Health Sciences [NIEHS]
National Toxicology Program [NTP]
U.S. Food and Drug Administration [FDA]
Estrogen receptor (ER), a member of the nuclear hormone receptor plays an important role in development, metabolic homeostasis and reproduction. Two subtypes of ER, ER-alpha and ER-beta, have similar expression patterns with some uniqueness in both types. Endocrine disrupting chemicals (EDCs) and their interactions with steroid hormone receptors like ER causes disruption of normal endocrine function. Therefore, it is important to understand the effect of environmental chemicals in ER signaling pathway. For identifying ER antagonists, VM7Luc4E2 cell line was used to screen against Tox21 compound libraries.
VM7Luc4E2 cell line (provided by Denison MS, University of California) endogenously express full-length ER-alpha and is stably transfected with a plasmid containing four estrogen responsive elements (ERE) upstream of a luciferase reporter gene. The current screening for identification of ER-alpha inhibitors against Tox21 compound libraries used lower concentration (0.1 nM) of 17beta-Estradiol as a stimulator. The cytotoxicity of the Tox21 compound libraries against VM7Luc4E2 cell line was tested by measuring live-cell protease activity using CellTiter-Fluor assay in the same wells.
Tox21 Assay Protocol Summary:
VM7Luc4E2 cells were cultured in phenol red free assay medium containing 10% charcoal stripped FBS for 5 days prior to the assay. The cells were dispensed at 4,000 cells/well in 4 uL of assay medium into white wall/solid-bottom 1536-well plates (Corning Life Sciences, Corning, NY) using a Multidrop Combi (ThermoFisher Scientific, Waltham, MA) dispenser. After the assay plates were incubated at 37C and 5% CO2 for 24 hr, 23 nL of compounds dissolved in DMSO, positive controls or DMSO only was transferred to the assay plates by a Pintool station (Kalypsys, San Diego, CA). The transfer of compounds was followed by the addition of 1 uL of 0.1 nM (final concentration) agonist (17beta-Estradiol)/assay medium using a Flying Reagent Dispenser (FRD, Aurora Discovery, San Diego, CA). The plates were incubated at 37C and 5% CO2 for 22 hr. For cytotoxicity assay, 1 uL of CellTiter-Fluor reagent (Promega Corporation, Madison, WI) was added to each well using the FRD and after 30 min incubation at 37C and 5% CO2, The fluorescence intensity was measured using ViewLux plate reader (PerkinElmer, Shelton, CT).
In the case of `NC(=O)c1cccnc1`, the Potency result was “inactive”.
As to `CCCCCCCCCCCC[N+](C)(C)Cc1ccccc1`, the “activity change, negative = cytotoxicity” value was -2.81% (inactive).
Consider `O=C1O[C@H]([C@@H](O)CO)C(O)=C1O`, for which the Potency entry is “inactive”.
As to `CCN(Cc1c(F)cccc1Cl)c1c([N+](=O)[O-])cc(C(F)(F)F)cc1[N+](=O)[O-]`, the “activity change, negative = cytotoxicity” value is -18% (inactive).
On to `Cc1ncc([N+](=O)[O-])n1C`, for which the Potency result is “inactive”.
`CN[C@H]1CC[C@@H](c2ccc(Cl)c(Cl)c2)c2ccccc21`: the “activity change, negative = cytotoxicity” value is -20.1% [at 42.5 µM] (inactive).
Still for that read-out and setting: in the case of `C1CCC(C(CC2CCCCN2)C2CCCCC2)CC1` (stereo not given) it was -27.6% [at 42.5 µM] (inactive).
For the compound `C[C@](N)(Cc1ccc(O)c(O)c1)C(=O)O`, the Potency result was “inactive”.
The same measure, in the same setting: with `Cc1cc(C)nc(NS(=O)(=O)c2ccc(N)cc2)n1` the entry was “inactive”; with `CC12CCC(CC1)C(C)(C)O2`, “inactive”; with `NS(=O)(=O)c1cc2c(cc1Cl)NCNS2(=O)=O`, “inactive”.
The same measure, in the same setting: with `O=C1c2c(O)cccc2Cc2cccc(O)c21` the entry was “inactive”; with `CC(=O)Nc1c(I)c(NC(C)=O)c(I)c(C(=O)O)c1I`, “inactive”; with `CC(C)C(=O)Nc1ccc([N+](=O)[O-])c(C(F)(F)F)c1`, “inactive”.
The same measure, in the same setting: in the case of `Nc1ccc([N+](=O)[O-])cc1O` it was 61.1 µM (active); in that of `Oc1ccccc1`, “inactive”; in that of `CN(C)C(=O)Nc1ccc(Cl)c(Cl)c1`, “inactive”.
As to `Nc1c(N=Nc2ccc(-c3ccc(N=Nc4cc(S(=O)(=O)O)c5ccccc5c4N)cc3)cc2)cc(S(=O)(=O)O)c2ccccc12`, the Potency was 12.2 µM (active).
The same measure, in the same setting: in the case of `CC1(C)S[C@@H]2[C@H](NC(=O)[C@H](N)c3ccccc3)C(=O)N2[C@H]1C(=O)O` it was “inactive”; in that of `Cc1cn([C@H]2C=C[C@@H](CO)O2)c(=O)[nH]c1=O`, “inactive”; in that of `Cc1ccc(S(=O)(=O)O)cc1`, “inactive”.
`Cc1cccc(C)c1`: the Potency entry was “inactive”.
Take `CCCCCCc1ccc(O)cc1O`: the Potency result was “inactive”.
On the same count and under the same terms, in the case of `CC(O)(P(=O)(O)O)P(=O)(O)O` it was “inactive”.
The same measure, in the same setting: with `O=S1(=O)OC(c2ccc(O)cc2)(c2ccc(O)cc2)c2ccccc21` the figure was 30.6 µM (active) and 21.7 µM (active) and 8.41 µM (active).
Turning to `O=CC(=O)c1ccccc1`, the “activity change, negative = cytotoxicity” value is -21.9% (inactive).
In the case of `O=C(O)c1ccccc1`, the Potency entry is “inactive”.
Still for that read-out and setting: in the case of `CN(N=O)C(=O)N[C@@H]1[C@@H](O)[C@H](O)[C@@H](CO)O[C@@H]1O` it was “inactive”; in that of `NC1CCCCC1`, “inactive”; in that of `CC(=O)CC(c1ccccc1)c1c(O)c2ccccc2oc1=O` (stereo not given), “inactive”.
`CCCCNC(=O)NS(=O)(=O)c1ccc(C)cc1`: the Potency entry was “inactive”.
As for `CC(=O)CCC(=O)O`, the Potency entry is “inactive”.
For `C1=CC2C3C=CC(C3)C2C1` (stereo not given), the “activity change, negative = cytotoxicity” value is -2.31% (inactive).
As to `F[B-](F)(F)F`, the Potency result was “inactive”.
On the same count and under the same terms, in the case of `Cc1cc(=O)oc2cc(O)ccc12` it was “inactive”; in that of `CCc1nc(N)nc(N)c1-c1ccc(Cl)cc1`, “inactive”.
On the same count and under the same terms, in the case of `CS(=O)(=O)OCCCCOS(C)(=O)=O` it was “inactive”; in that of `COc1ccc(C(Cl)=C(c2ccc(OC)cc2)c2ccc(OC)cc2)cc1`, “inactive”.
On to `O=C1NS(=O)(=O)c2ccccc21`, for which the Potency entry was “inactive”.
Take `Nc1c2c(nc3ccccc13)CCCC2`: the Potency entry is “inactive”.

Source of the values: PubChem BioAssay (Tox21).
